Results on six compounds are retold here after PubChem BioAssay.

Test [1] in a line: Plasmodium falciparum growth inhibition, primary screen, strain 3D7, DAPI fluorescence, 100 nL (AID 1184).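 Also: parasites grown inside human red blood cells in medium with human serum.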 Particulars: P. falciparum 3D7 growth, 3 d, higher = more signal.
Test [2] concerns the target Homeobox protein Hox-A13 (Mus musculus) (UniProt Q62424). Description: inhibitors of HoxA13-DNA binding, primary screen, biochemical, fluorescence polarization, labeled oligonucleotide (AID 1185). Particulars: 15 min, higher = more signal, called active from +8 up or from −8 down. (In fluorescence polarisation assays a small probe gives low polarisation when free and higher when bound to something large.)

Test [3] in a line: inhibitors of hydroxyurea-induced Chk1 phosphorylation, primary screen, imaging, HeLa, phospho-Chk1 antibody, percent positive cells (AID 1186). The following applies: hydroxyurea-induced phospho-Chk1 immunofluorescence imaging, higher = more signal.
A short description of test [4]: inhibitors of hydroxyurea-induced Chk1 phosphorylation, primary screen, imaging, HeLa, phospho-Chk1 nuclear intensity (AID 1187). Also: test concentration not given here. Particulars: hydroxyurea-induced phospho-Chk1 immunofluorescence imaging, higher = more signal.

The source made the active and inactive calls. Unless noted, no rule for the calls is given here.

Homeobox protein Hox-A13 (Mus musculus), sequence (Q62424 whole entry, looked up): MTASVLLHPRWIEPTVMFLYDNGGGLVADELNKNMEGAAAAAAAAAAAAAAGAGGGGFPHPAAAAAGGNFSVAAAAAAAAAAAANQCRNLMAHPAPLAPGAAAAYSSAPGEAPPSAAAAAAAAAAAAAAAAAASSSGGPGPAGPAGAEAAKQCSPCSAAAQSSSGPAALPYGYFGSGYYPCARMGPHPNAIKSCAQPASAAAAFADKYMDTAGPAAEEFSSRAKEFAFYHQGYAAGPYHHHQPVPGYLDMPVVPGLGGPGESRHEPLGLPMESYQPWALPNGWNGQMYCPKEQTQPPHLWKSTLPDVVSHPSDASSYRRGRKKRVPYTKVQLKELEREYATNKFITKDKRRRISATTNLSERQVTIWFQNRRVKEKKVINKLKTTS

In the case of `[N-]=[N+]=NCc1ccccc1C[C@@]1(C(=O)NCc2ccccc2)N=C(c2ccc(OCCCO)cc2)O[C@@H]1c1ccccc1`, the z-score in test [1] is -2.15; in test [2], 0.77 (inactive); in test [3], -1.01 (inactive); in test [4], -1.39 (inactive).

Take `CC(C)C[C@@H]1NC(=O)[C@@]23C(=O)N[C@@H](Cc4ccccc4)C2[C@H](C)[C@@]2(C)O[C@H]2C3/C=C/CC/C=C/CNC(=O)[C@@H](C)NC1=O` (some centres undefined): the z-score in test [1] is -2.13; in test [2] it was -4.78 (inactive); in test [3], -0.0396 (inactive); in test [4], 0.292 (inactive).

As for `CC(C)(C)OC(=O)CC[C@@]1(C(=O)NCc2ccccc2)N=C(c2ccc(OCCCO)cc2)O[C@@H]1c1ccccc1CN=[N+]=[N-]`, the z-score in test [1] was -2.72; in test [2], -0.088 (inactive); in test [3], -0.763 (inactive); in test [4], -0.84 (inactive).

Take `C=CCNC(=O)[C@H]1[C@@H]2C(=O)O[C@@H](c3ccccc3)[C@@H](c3ccccc3)N2[C@@H](c2ccccc2OCCO)[C@]12C(=O)N(C(=O)OCCOC)c1ccc(C#CCCO)cc12`: the z-score is -2.16 in test [1], -1.2 (inactive) in test [2], 0.051 (inactive) in test [3] and -0.0745 (inactive) in test [4].

`COc1ccc([Si](C)(C)[C@H]2[C@H](CC(=O)N(CCO)Cc3ccccc3)O[C@@]3(C(=O)N(Cc4ccc(N5CCC5=O)cc4)c4ccccc43)[C@@H]2C)cc1`: the z-score in test [1] is -1.24; in test [2] it was -0.622 (inactive); in test [3], -0.632 (inactive); in test [4], -0.0543 (inactive).

Regarding `C=C[C@H](OC)[C@@H](OC(=O)Nc1ccc(OC)cc1)c1ccc(OC)c(O)c1`, the z-score is -0.294 in test [1], -2.75 (inactive) in test [2], 0.0254 (inactive) in test [3] and 0.471 (inactive) in test [4].
